4 compounds from PubChem BioAssay (EPA / NIEHS) can be followed below.

Several values for one entry are separate records, joined by “and”; a condition that tells them apart may be missing. Identical values can stand only once. Results filed as inconclusive are left out. Where a structure was tested more than once in an assay, its records may differ in their call. Activity calls are given as the source filed them. How the source made its calls, unless noted: active means hit-call score of the fitted dose curve at least 0.9, where 1 is the maximum; inactive means score below 0.9.

Assay [1] concerns the target Estrogen receptor (Homo sapiens) (UniProt P03372). The assay can be described thus: ATG_ERa_TRANS: Attagene TRANS-FACTORIAL HepG2 Assay for human Estrogen Receptor alpha (ERa) (AID 2282970; active means hit-call score of the fitted dose curve at least 0.9, where 1 is the maximum). The settings on record: HepG2 Attagene TRANS ERa GAL4 reporter, mRNA. The essentials: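 One of 30 multiplexed endpoints from a HepG2 TRANS system, this one reports ERa-Gal4-driven reporter mRNA. Transcripts were quantified 24 hours post-dosing by fluorescent RT-PCR and capillary electrophoresis, with activity scored as induction over DMSO.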

Read-out in assay [2]: Human Leukocyte Antigen - DR isotype (HLADR), HLA-DRA (gene 3122)
Description: BSK_3C_HLADR: BioMAP Diversity Plus: 3C Assay for Human Leukocyte Antigen - DR isotype (HLADR) Biomarker Activity (AID 2283019). The following applies: primary human endothelial cells (HUVEC); actives raise or lower the signal. The method, boiled down: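 Primary human umbilical vein endothelial cells (3C system) were dosed with compound and cell-surface HLA-DR was quantified by ELISA at 24 h. Activity was fitted bidirectionally against DMSO as negative control and baseline.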

Read-out in assay [3]: Vascular endothelial growth factor receptor 2 (Homo sapiens) (UniProt P35968)
Description: BSK_4H_VEGFRII: BioMAP Diversity Plus: 4H Assay for Vascular endothelial growth factor receptor 2 (VEGFR2) Biomarker Activity (AID 2283031).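 On AC50: cell-surface VEGFR2 protein level quantified by ELISA.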 The following applies: primary human endothelial cells (HUVEC); actives raise or lower the signal. The essentials:
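Primary human umbilical vein endothelial cells in the BioMAP 4H system were dosed with test chemical, and 24 h later VEGFRII was measured by ELISA. Activity was fitted bidirectionally against DMSO as negative control and baseline.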

Read-out in assay [4]: Interleukin-8 (IL8), CXCL8 (gene 3576)
The assay can be described thus: BSK_CASM3C_IL8: BioMAP Diversity Plus: CASM3C Assay for Interleukin-8 (IL8) Biomarker Activity (AID 2283042).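 Further: IL-8 protein level quantified by ELISA.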 The following applies: primary human coronary artery smooth muscle cells; actives raise or lower the signal.

Read-out in assay [5]: Monokine induced gamma interferon (MIG), CXCL9 (gene 4283)
The assay can be described thus: BSK_CASM3C_MIG: BioMAP Diversity Plus: CASM3C Assay for Monokine induced gamma interferon (MIG) Biomarker Activity (AID 2283048).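 Further: MIG protein level measured by ELISA.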 The settings on record: primary human coronary artery smooth muscle cells; actives raise or lower the signal.

Read-out in assay [6]: Urokinase-type plasminogen activator receptor (uPAR), PLAUR (gene 5329)
Description: BSK_CASM3C_uPAR: BioMAP Diversity Plus: CASM3C Assay for Urokinase-type plasminogen activator receptor (uPAR) Biomarker Activity (AID 2283054).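 Further: cell-surface uPAR protein level quantified by ELISA.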 The settings on record: primary human coronary artery smooth muscle cells; actives raise or lower the signal.

Read-out in assay [7]: Tissue Factor, F3 (gene 2152)
The assay can be described thus: BSK_LPS_TissueFactor: BioMAP Diversity Plus: LPS Assay for Tissue Factor Biomarker Activity (AID 2283084). The following applies: primary human HUVEC with PBMC; actives raise or lower the signal. The method, boiled down:
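Human umbilical vein endothelial cells co-cultured with peripheral blood mononuclear cells were dosed and stimulated with LPS. Cell-surface CD142 was quantified by ELISA at 24 h. Activity was fitted bidirectionally against DMSO baseline.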

Read-out in assay [8]: Vascular cell adhesion molecule 1 (VCAM1), VCAM1 (gene 7412)
Description: BSK_LPS_VCAM1: BioMAP Diversity Plus: LPS Assay for Vascular cell adhesion molecule 1 (VCAM1) Biomarker Activity (AID 2283086). The settings on record: primary human HUVEC with PBMC; actives raise or lower the signal. The essentials:
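VCAM-1 quantified by ELISA in an LPS-activated co-culture of human endothelial cells and peripheral blood mononuclear cells, read 24 h post-treatment. Fitted in both directions versus DMSO; parallel SRB staining flags overt cytotoxicity.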

Read-out in assay [9]: CD40, CD40 (gene 958)
Description: BSK_SAg_CD40: BioMAP Diversity Plus: SAg Assay for CD40 Biomarker Activity (AID 2283088). The following applies: primary human HUVEC with PBMC; actives raise or lower the signal. The method, boiled down: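 Human umbilical vein endothelial cells co-cultured with PBMC; CD40 levels measured by ELISA with fluorescence read-out 24 h after chemical dosing. Gain or loss of signal fitted bidirectionally against DMSO baseline.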

Read-out in assay [10]: Interleukin-8 (IL8), CXCL8 (gene 3576)
Description: BSK_SAg_IL8: BioMAP Diversity Plus: SAg Assay for Interleukin-8 (IL8) Biomarker Activity (AID 2283094). The settings on record: primary human HUVEC with PBMC; actives raise or lower the signal. The method, boiled down: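 ELISA readout of IL-8 from a superantigen-activated endothelial/PBMC primary human co-culture, taken 24 h post-dosing and fitted in both directions against DMSO; parallel SRB total-protein staining flags overt cytotoxicity.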

Assay [11] in a line: BSK_SAg_SRB: Viability Assessment in the BioMAP Diversity Plus: SAg Assay (AID 2283096).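 Further: cells read one day after compound addition; hits may be either gain or loss of signal compared with DMSO.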 The settings on record: primary human HUVEC with PBMC. The essentials:
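This overt-cytotoxicity endpoint quantifies protein in human endothelial/PBMC co-cultures at 24 h using SRB absorbance (560 nm) after trichloroacetic acid fixation. Values reflect signal change from the DMSO negative control, fitted bidirectionally.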

Assay [12] is described as follows: BSK_BT_PBMCCytotoxicity: PBMC Cytotoxicity Assessment in the BioMAP Diversity Plus: BT Assay (AID 2284225).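 Further: PBMC viability measured by Alamar Blue dye reduction fluorescence.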 The settings on record: primary human B cells with PBMC. The method, boiled down:
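Viability by Alamar Blue reduction (6 h, ex/em 546/580 nm) after 90 h culture of SEB/TSST-1-activated PBMC (20 ng/mL each) given compound 1 h before activation. DMSO served as baseline for curve fitting.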

Read-out in assay [13]: Secreted IgG (sIgG), gene 3500
The assay can be described thus: BSK_BT_sIgG: BioMAP Diversity Plus: BT Assay for Secreted IgG (sIgG) Biomarker Activity (AID 2284226). The following applies: primary human B cells with PBMC. The method, boiled down:
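ELISA quantitation of secreted IgG from human B cells co-cultured with PBMC, sampled 24 h post-dosing. Values fitted relative to DMSO vehicle as baseline, positive fitting direction.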

Assay [14] in a line: BSK_BT_Bcell_Proliferation: Viability Assessment in the BioMAP Diversity Plus: BT Assay for B cell Proliferation (AID 2284227). The settings on record: primary human B cells with PBMC. The essentials: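 SRB-based protein staining (0.1% SRB after 10% TCA fixation, 560 nm) quantifies proliferation in human B cells co-cultured with PBMC, 72 h post-dosing, with signal gain scored relative to DMSO negative control.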

Read-out in assay [15]: Interleukin 17A (IL17A), IL17A (gene 3605)
Description: BSK_BT_xIL17A: BioMAP Diversity Plus: BT Assay for Interleukin 17A (IL17A) Biomarker Activity (AID 2284229). The following applies: primary human B cells with PBMC. The essentials:
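B cells co-cultured with PBMC were exposed to test chemicals, and secreted IL-17A was quantified 24 h after dosing by Luminex xMAP bead immunoassay. Activity was fitted in the gain direction against DMSO as baseline.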

Read-out in assay [16]: Collagen III, COL3A1 (gene 1281)
The assay can be described thus: BSK_MyoF_CollagenIII: BioMAP Diversity Plus: MyoF Assay for Collagen III Biomarker Activity (AID 2284239). The settings on record: primary human lung fibroblasts. The essentials: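 Human lung fibroblasts were dosed with chemicals and, 24 hours later, collagen III was measured by ELISA. Activity was fitted in the positive direction against the DMSO negative-control baseline.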

Read-out in assay [17]: Interleukin 2 (IL2), IL2 (gene 3558)
The assay can be described thus: BSK_BT_xIL2: BioMAP Diversity Plus: BT Assay for Interleukin 2 (IL2) Biomarker Activity (AID 2284245). The following applies: primary human B cells with PBMC. The method, boiled down: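 Secreted IL-2 was read by Luminex xMAP from B cells co-cultured with PBMC (human primary) 24 h post-dosing; activity was analysed as gain of signal relative to DMSO vehicle.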

Read-out in assay [18]: Collagen IV, COL4A1 (gene 1282)
Description: BSK_MyoF_CollagenIV: BioMAP Diversity Plus: MyoF Assay for Collagen IV Biomarker Activity (AID 2284247). The following applies: primary human lung fibroblasts. The essentials:
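Collagen IV quantified by ELISA in human lung fibroblast cultures 24 h after chemical treatment, with DMSO as baseline. Parallel SRB staining (0.1% SRB after TCA fixation, 560 nm) flags overt cytotoxicity.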

Read-out in assay [19]: Plasminogen activator inhibitor-1 (PAI1), SERPINE1 (gene 5054)
The assay can be described thus: BSK_MyoF_PAI1: BioMAP Diversity Plus: MyoF Assay for Plasminogen activator inhibitor-1 (PAI1) Biomarker Activity (AID 2284256).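 On outcome: PAI-1 protein level measured by ELISA in fibroblast cultures; PAI-1 read 24 h after compound addition.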 The settings on record: primary human lung fibroblasts. The method, boiled down:
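ELISA read-out of PAI-1 from primary human lung fibroblast cultures 24 h after dosing; gain-of-signal fit versus DMSO control.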

Read-out in assay [20]: Matrix Metallopeptidase 1 (MMP1), MMP1 (gene 4312)
Description: BSK_MyoF_MMP1: BioMAP Diversity Plus: MyoF Assay for Matrix Metallopeptidase 1 (MMP1) Biomarker Activity (AID 2284268). The settings on record: primary human lung fibroblasts. The essentials: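 ELISA readout of MMP1 in primary human lung fibroblast cultures, 24 h post-dosing. Gain of signal versus DMSO vehicle control defines activity. Parallel SRB staining (0.1% after 10% TCA fixation, 560 nm) flags overt cytotoxicity.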

Estrogen receptor (Homo sapiens), sequence (P03372 whole entry, looked up, the tested form may be a part): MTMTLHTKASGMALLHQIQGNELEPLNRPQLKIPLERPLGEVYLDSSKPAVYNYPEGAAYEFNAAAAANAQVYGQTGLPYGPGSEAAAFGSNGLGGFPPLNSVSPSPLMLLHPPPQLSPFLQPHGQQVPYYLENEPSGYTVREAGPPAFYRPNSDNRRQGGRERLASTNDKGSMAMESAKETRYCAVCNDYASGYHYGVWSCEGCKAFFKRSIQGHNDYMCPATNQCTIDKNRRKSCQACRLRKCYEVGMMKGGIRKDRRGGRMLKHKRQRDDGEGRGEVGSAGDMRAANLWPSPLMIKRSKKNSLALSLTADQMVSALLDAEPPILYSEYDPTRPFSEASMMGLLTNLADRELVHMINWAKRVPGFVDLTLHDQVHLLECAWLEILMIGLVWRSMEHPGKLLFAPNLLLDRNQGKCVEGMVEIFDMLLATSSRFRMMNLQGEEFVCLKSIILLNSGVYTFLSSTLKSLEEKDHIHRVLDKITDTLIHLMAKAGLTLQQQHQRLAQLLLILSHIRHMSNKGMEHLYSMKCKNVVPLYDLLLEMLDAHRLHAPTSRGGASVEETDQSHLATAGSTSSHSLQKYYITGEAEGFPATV

As to `CC(C)CCCCCCCOP(=O)(Oc1ccccc1)Oc1ccccc1`, the AC50 (commonly the concentration at which the activity in the assay is half-maximal) is 5.78 µM (active) in assay [1]; 6.74 µM (active) in assay [2]; 10.9 µM (active) in assay [3]; 31 µM (active) in assay [7]; 27.8 µM (active) in assay [8]; 26.2 µM (active) in [9]. For the same compound, the AC50 is 11.9 µM (active) in assay [10]; 25.9 µM (active) in assay [11]; 35.8 µM (active) in assay [12]; 18.9 µM (active) in assay [13]; 29.5 µM (active) in assay [14]; 19.5 µM (active) in assay [15]. For the same compound, the AC50 in [16] was 8.98 µM (active); in assay [17], 26.4 µM (active); in [19] it was 12.8 µM (active); in [20], 5.17 µM (active). In addition, the result in [4], in [5], in [6] and in assay [18] was inactive.
Take `O=C(O)CCCc1ccc(N(CCCl)CCCl)cc1`: the compound was called inactive in [1], in [3], in [12], in [15], in [16] and in [17]. Besides, the outcome in [18], in [19] and in assay [20] was inactive. The AC50 is 15.8 µM (active) and 13.4 µM (active) in [2]; 20 µM (active) in [4]; 30.8 µM (active) and 20 µM (active) in assay [5]; 30.6 µM (active) and 20 µM (active) in [6]; 20 µM (active) and 12.5 µM (active) in assay [7]; 20 µM (active) and 28.3 µM (active) in [8]. Besides, the AC50 is 20 µM (active) in [9]; 20 µM (active) and 10.2 µM (active) in [10]; 20 µM (active) and 10.3 µM (active) in [11]; 3.48 µM (active) and 5.7 µM (active) in assay [13]; 12.7 µM (active) and 13 µM (active) in assay [14]; 15 µM (active) in [15]. Besides, the AC50 in [16] was 20 µM (active); in assay [17], 35.5 µM (active); in assay [19], 0.016 µM (active); in assay [20], 30.6 µM (active).
Take `COc1ncc(F)c2nc(S(=O)(=O)Nc3c(F)cccc3F)nn12`: the outcome in [1] was inactive.
With `O=C1C=CC(=O)C=C1`, the AC50 in assay [2] was 28.8 µM (active) and 13.8 µM (active); in assay [8] it was 20 µM (active); in [9], 29 µM (active) and 27.7 µM (active); in [12], 17.3 µM (active) and 27.7 µM (active); in assay [13], 10.9 µM (active) and 28 µM (active); in assay [14] it was 17.8 µM (active) and 24.2 µM (active). Moreover, the AC50 is 13.6 µM (active) and 20 µM (active) in assay [15]; 32.2 µM (active) and 20 µM (active) in assay [16]; 26.3 µM (active) and 32 µM (active) in assay [17]; 34.4 µM (active) in assay [18]; 36.9 µM (active) and 26.8 µM (active) in assay [19]; 5.76 µM (active) in assay [20]. Besides, the outcome in [3], in assay [4], in assay [5], in assay [6], in assay [7] and in [10] was inactive. Further, the outcome in assay [11], in assay [18] and in assay [20] was inactive.
